# Results reported in PMC7862700, “An all-to-all approach to the identification of sequence-specific readers for epigenetic DNA modifications on cytosine”.
# Columns and labels:
# Assay in all cases: DAPPL (digital affinity profiling via proximity ligation, sequencing); 10 mM Tris-HCl pH 7.5, 50 mM NaCl, 1 mM DTT, 4% glycerol, room temperature, 30 min; GST-TFs on glutathione beads, 16-mer random dsDNA library, 0.1% formaldehyde crosslink after washing; high values mean tight binding
# [1] = molecular target: T1, GABPA (Homo sapiens, UniProt Q06546 1-454); settings: protein: recombinant; tags: N-terminal GST; dsDNA, one strand shown
# T1 sequence: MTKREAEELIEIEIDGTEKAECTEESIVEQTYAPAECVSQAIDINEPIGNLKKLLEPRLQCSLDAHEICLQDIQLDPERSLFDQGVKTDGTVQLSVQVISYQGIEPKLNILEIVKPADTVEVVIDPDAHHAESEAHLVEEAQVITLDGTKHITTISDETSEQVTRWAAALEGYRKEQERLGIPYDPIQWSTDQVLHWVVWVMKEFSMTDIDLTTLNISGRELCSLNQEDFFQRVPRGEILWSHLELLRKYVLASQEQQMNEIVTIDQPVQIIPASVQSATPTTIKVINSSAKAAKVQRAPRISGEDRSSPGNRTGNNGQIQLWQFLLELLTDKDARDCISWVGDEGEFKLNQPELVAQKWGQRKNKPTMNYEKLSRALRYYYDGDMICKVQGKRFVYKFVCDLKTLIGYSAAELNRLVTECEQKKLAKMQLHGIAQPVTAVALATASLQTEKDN
# How it was run: (§1)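 Binding signal is each hexamer's read frequency for a factor divided by its frequency in the tag-only sample. The factors were GST-fused human transcription factors from yeast, captured on glutathione beads, DNA-barcoded and pooled with that sample. Pools were incubated with 200 nmole of a random double-stranded 16-mer DNA library in Tris/NaCl/DTT/glycerol buffer at room temperature for 30 min, then washed, crosslinked with 0.1% formaldehyde, proximity-ligated with BsaI/T4 ligase (1 h, 37 °C), PCR-amplified and sequenced on an Illumina NextSeq500.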
# [2] = molecular target: ELF1 (Homo sapiens, UniProt P32519 1-619); settings: protein: recombinant; tags: N-terminal GST; dsDNA, one strand shown
# Sequence of ELF1 (P32519 whole entry): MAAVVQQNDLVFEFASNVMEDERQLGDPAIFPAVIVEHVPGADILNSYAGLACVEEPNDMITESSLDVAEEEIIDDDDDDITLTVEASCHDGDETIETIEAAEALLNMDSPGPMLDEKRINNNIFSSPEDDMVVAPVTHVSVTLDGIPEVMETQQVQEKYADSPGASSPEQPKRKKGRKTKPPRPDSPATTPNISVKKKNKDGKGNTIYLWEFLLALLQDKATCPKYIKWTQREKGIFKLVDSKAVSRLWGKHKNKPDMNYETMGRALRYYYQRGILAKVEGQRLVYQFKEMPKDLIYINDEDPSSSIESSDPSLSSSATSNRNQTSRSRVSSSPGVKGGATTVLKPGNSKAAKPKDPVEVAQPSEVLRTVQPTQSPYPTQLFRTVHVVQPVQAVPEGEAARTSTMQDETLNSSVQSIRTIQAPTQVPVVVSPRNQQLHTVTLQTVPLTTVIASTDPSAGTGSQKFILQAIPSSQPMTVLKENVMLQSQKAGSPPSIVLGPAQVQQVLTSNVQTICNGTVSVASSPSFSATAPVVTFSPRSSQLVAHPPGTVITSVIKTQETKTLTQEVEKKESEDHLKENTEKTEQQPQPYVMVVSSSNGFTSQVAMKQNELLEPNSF
# How it was run: as §1
# [3] = molecular target: T2, EHF (Homo sapiens, UniProt Q9NZC4 1-300); settings: protein: recombinant; tags: N-terminal GST; dsDNA, one strand shown
# T2 sequence: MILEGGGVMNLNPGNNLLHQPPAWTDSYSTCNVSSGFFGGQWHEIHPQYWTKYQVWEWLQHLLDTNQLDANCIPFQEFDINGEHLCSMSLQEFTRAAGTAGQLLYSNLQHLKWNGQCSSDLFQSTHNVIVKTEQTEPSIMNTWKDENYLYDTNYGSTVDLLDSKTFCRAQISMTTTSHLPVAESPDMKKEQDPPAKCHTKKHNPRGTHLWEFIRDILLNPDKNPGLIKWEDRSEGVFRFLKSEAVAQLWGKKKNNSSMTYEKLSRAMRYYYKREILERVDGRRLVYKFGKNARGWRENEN
# How it was run: as §1
# [4] = molecular target: SPI1 (Homo sapiens, UniProt P17947 1-270); settings: protein: recombinant; tags: N-terminal GST; dsDNA, one strand shown
# How it was run: as §1
# [5] = molecular target: T3, ELK3 (Homo sapiens, UniProt P41970 1-407); settings: protein: recombinant; tags: N-terminal GST; dsDNA, one strand shown
# T3 sequence: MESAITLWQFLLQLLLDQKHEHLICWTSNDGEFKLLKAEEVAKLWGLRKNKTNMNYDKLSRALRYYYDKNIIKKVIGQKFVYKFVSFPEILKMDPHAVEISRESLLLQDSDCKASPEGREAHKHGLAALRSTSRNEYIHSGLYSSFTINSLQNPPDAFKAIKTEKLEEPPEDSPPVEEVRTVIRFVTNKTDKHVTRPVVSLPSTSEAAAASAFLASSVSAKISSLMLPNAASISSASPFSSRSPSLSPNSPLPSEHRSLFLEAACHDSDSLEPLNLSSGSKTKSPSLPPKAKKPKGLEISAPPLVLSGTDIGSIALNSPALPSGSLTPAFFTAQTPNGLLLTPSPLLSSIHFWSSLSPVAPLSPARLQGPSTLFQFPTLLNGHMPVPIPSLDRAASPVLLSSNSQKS
# How it was run: as §1
# [6] = molecular target: T4, FEV (Homo sapiens, UniProt Q99581 1-238); settings: protein: recombinant; tags: N-terminal GST; dsDNA, one strand shown
# T4 sequence: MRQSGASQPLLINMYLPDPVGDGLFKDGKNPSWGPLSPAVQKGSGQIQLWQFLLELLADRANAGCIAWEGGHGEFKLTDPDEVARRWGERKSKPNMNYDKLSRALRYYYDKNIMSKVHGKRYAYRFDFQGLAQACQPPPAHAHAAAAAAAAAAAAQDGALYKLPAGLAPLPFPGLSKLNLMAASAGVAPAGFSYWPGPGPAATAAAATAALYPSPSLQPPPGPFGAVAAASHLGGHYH
# How it was run: as §1
# [7] = molecular target: HSF1 (Homo sapiens, UniProt Q00613 1-529); settings: protein: recombinant; tags: N-terminal GST; chain copies: 3; dsDNA, one strand shown
# Sequence of HSF1 (Q00613 whole entry): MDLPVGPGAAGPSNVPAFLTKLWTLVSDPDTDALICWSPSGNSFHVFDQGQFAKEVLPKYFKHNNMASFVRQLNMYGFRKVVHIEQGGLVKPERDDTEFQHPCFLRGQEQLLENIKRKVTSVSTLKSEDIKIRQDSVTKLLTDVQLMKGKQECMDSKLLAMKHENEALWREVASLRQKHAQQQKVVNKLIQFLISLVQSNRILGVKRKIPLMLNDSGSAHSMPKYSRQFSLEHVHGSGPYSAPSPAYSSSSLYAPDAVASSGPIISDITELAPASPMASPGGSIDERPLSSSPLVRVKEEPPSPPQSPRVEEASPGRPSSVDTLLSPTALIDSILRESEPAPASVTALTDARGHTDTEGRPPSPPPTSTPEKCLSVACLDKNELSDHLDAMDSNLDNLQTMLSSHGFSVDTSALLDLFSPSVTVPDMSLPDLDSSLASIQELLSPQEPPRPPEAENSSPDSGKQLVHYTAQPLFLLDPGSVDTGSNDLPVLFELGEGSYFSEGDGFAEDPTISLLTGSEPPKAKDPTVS
# How it was run: as §1
# [8] = molecular target: ELF4 (Homo sapiens, UniProt Q99607 1-663); settings: protein: recombinant; tags: N-terminal GST; dsDNA, one strand shown
# Sequence of ELF4 (Q99607 whole entry): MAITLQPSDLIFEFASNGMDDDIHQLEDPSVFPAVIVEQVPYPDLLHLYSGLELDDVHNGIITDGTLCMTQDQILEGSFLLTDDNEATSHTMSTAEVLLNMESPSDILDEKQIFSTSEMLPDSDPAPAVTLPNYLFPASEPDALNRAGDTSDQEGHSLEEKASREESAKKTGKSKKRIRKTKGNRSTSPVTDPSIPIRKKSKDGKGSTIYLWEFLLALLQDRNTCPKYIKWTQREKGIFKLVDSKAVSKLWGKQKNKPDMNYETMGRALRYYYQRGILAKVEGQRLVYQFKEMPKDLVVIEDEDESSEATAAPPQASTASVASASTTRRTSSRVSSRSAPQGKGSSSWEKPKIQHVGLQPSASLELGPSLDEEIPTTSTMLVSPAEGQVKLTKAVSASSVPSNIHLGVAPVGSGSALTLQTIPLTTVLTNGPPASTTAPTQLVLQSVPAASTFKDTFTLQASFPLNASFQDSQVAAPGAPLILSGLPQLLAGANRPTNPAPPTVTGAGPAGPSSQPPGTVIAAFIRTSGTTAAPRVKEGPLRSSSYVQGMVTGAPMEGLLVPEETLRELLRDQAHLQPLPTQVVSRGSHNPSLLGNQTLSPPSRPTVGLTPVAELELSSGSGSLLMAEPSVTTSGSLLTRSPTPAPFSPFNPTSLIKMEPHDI
# How it was run: as §1
# [9] = molecular target: T5, ELK4 (Homo sapiens, UniProt P28324-2 1-405); settings: protein: recombinant; tags: N-terminal GST; dsDNA, one strand shown
# T5 sequence: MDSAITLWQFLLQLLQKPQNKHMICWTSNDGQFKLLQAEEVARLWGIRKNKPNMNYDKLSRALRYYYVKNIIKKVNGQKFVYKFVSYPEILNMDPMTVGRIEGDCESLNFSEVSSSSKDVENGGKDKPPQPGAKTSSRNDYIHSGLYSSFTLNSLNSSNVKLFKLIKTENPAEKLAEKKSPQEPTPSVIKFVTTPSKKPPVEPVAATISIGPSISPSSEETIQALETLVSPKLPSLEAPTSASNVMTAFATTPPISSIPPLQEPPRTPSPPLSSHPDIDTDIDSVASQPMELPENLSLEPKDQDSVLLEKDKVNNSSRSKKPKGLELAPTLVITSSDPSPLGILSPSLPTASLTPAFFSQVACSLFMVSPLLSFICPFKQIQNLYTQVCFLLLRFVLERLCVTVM
# How it was run: as §1
# [10] = molecular target: T6, ELF3 (Homo sapiens, UniProt P78545 1-371); settings: protein: recombinant; tags: N-terminal GST; dsDNA, one strand shown
# T6 sequence: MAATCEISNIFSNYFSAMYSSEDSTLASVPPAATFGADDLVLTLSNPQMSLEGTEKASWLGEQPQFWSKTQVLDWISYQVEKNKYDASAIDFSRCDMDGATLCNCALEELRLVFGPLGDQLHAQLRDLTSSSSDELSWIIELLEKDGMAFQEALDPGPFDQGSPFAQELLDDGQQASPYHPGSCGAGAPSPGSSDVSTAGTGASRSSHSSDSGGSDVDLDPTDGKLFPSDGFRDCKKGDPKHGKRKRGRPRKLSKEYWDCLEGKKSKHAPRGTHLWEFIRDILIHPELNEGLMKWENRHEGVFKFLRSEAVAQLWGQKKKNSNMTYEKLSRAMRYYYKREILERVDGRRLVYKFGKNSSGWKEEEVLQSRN
# How it was run: as §1
# [11] = molecular target: T7, ERF (Homo sapiens, UniProt P50548 1-548); settings: protein: recombinant; tags: N-terminal GST; dsDNA, one strand shown
# T7 sequence: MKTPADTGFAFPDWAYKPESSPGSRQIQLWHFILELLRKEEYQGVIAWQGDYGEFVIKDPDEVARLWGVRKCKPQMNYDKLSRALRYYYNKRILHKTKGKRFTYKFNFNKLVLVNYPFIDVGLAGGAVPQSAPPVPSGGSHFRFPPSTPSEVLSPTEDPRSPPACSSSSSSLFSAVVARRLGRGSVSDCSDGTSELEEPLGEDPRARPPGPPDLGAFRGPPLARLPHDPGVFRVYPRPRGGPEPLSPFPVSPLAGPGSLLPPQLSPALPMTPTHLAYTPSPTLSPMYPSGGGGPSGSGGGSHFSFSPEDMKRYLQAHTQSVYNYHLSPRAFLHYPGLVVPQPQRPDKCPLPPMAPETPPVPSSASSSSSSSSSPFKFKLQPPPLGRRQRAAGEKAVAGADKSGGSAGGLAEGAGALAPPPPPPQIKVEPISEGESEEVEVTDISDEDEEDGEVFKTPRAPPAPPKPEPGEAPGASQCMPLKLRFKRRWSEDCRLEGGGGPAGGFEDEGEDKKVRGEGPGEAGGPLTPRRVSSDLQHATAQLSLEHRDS
# How it was run: as §1
# [12] = molecular target: T8, ETS2 (Homo sapiens, UniProt P15036 1-469); settings: protein: recombinant; tags: N-terminal GST; dsDNA, one strand shown
# T8 sequence: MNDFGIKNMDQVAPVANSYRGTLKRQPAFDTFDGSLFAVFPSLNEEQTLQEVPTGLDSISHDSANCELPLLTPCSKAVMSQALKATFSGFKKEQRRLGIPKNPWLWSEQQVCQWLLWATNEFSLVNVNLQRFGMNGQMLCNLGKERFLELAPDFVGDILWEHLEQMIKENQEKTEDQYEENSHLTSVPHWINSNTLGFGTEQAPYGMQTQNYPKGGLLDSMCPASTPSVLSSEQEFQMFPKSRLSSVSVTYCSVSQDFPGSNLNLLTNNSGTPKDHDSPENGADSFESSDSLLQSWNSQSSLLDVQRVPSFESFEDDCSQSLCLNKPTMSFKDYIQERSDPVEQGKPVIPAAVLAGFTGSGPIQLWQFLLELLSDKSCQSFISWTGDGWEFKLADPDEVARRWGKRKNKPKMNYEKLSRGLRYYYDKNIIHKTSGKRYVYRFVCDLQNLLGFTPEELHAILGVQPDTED
# How it was run: as §1
# [13] = molecular target: T9, ETV7 (Homo sapiens, UniProt Q9Y603 1-341); settings: protein: recombinant; tags: N-terminal GST; dsDNA, one strand shown
# T9 sequence: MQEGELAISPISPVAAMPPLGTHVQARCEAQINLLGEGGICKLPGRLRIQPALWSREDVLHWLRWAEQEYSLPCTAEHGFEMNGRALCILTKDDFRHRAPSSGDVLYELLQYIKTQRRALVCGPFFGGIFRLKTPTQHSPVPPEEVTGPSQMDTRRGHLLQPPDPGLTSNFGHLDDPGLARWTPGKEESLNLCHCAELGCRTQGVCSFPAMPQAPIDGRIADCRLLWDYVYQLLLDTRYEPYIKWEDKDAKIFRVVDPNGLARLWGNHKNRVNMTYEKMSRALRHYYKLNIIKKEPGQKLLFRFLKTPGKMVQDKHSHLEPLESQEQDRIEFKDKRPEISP
# How it was run: as §1
# [14] = molecular target: ETV6 (Homo sapiens, UniProt P41212 1-452); settings: protein: recombinant; tags: N-terminal GST; dsDNA, one strand shown
# Sequence of ETV6 (P41212 whole entry): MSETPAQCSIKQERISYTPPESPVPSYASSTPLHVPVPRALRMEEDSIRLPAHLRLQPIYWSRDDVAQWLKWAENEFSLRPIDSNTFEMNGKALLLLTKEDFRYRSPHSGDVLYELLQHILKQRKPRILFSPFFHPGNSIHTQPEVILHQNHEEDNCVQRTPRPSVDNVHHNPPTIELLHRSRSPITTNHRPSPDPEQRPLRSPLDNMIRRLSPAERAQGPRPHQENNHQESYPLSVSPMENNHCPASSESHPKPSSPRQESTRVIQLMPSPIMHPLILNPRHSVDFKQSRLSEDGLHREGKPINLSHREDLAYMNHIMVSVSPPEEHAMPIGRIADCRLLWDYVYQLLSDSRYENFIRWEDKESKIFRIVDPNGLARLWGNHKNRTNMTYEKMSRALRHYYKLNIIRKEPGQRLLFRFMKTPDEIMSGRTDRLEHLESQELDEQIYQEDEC
# How it was run: as §1
# [15] = molecular target: T10, ETV2 (Homo sapiens, UniProt O00321 1-342); settings: protein: recombinant; tags: N-terminal GST; dsDNA, one strand shown
# T10 sequence: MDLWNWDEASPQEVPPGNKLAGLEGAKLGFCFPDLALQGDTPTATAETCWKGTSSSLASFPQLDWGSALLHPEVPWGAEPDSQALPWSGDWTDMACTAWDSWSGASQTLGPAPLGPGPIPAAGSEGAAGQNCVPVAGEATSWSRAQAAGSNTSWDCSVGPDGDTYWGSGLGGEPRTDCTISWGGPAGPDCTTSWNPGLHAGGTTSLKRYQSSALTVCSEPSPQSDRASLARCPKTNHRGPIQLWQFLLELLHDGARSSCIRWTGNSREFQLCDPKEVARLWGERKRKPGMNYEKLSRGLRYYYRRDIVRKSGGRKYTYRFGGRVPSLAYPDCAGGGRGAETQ
# How it was run: as §1
Sequence,binding signal [1],binding signal [2],binding signal [3],binding signal [4],binding signal [5],binding signal [6],binding signal [7],binding signal [8],binding signal [9],binding signal [10],binding signal [11],binding signal [12],binding signal [13],binding signal [14],binding signal [15]
CGAATG,"1.12 fold enrichment (6-mer frequency, TF over GST control)","1.05 fold enrichment (6-mer frequency, TF over GST control)","1.05 fold enrichment (6-mer frequency, TF over GST control)","1.03 fold enrichment (6-mer frequency, TF over GST control)","1.01 fold enrichment (6-mer frequency, TF over GST control)","1.01 fold enrichment (6-mer frequency, TF over GST control)","1.5 fold enrichment (6-mer frequency, TF over GST control)","1.13 fold enrichment (6-mer frequency, TF over GST control)","1.07 fold enrichment (6-mer frequency, TF over GST control)","1.12 fold enrichment (6-mer frequency, TF over GST control)","1.02 fold enrichment (6-mer frequency, TF over GST control)","1.14 fold enrichment (6-mer frequency, TF over GST control)","1.08 fold enrichment (6-mer frequency, TF over GST control)","1.11 fold enrichment (6-mer frequency, TF over GST control)",
GCCTAG,"1.02 fold enrichment (6-mer frequency, TF over GST control)",,,,,,"1.21 fold enrichment (6-mer frequency, TF over GST control)",,"1.03 fold enrichment (6-mer frequency, TF over GST control)",,"1.06 fold enrichment (6-mer frequency, TF over GST control)","1 fold enrichment (6-mer frequency, TF over GST control)","1 fold enrichment (6-mer frequency, TF over GST control)",,"1.08 fold enrichment (6-mer frequency, TF over GST control)"
